Data published in PubChem BioAssay AID1159580 (chemical genetic matrix, 2015).
Hit rate of the full screen: of about 5,500 compounds, about 2,000 (36%) were called active. Not shown: some 18% with an inconclusive outcome. Rule as the data show it: active = normalized growth mostly below about 0.91 (no sharp cut-off); inconclusive = no clear call, values can overlap the other calls; inactive = mostly above about 0.92. The list shows a part of the results.

Assay: chemical genetic growth profiling, strain panel (AID 1159580);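 also: tested at 20 µM; growth read once vehicle control cultures reached saturation at 30 °C; 1 = growth at the plate median or of vehicle wells; lower values mean less growth of the strain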
Conditions: S. cerevisiae deletion strains, growth OD

Measured: normalized growth

C=C(C)C1CC=C(CO)CC1 (stereo not given)
inactive: locus YAL021C, strain ccr4, active compounds read low 0.983 | locus YAL026C, strain drs2, active compounds read low 0.978 | locus YAL030W, strain snc1, active compounds read low 0.973 | locus YBL061C, strain skt5, active compounds read low 0.991 | locus YBR009C, strain hhf1, active compounds read low 0.994 | locus YBR023C, strain chs3, active compounds read low 0.981 | locus YBR171W, strain sec66, active compounds read low 0.95 | locus YBR231C, strain swc5, active compounds read low 0.975 | locus YBR279W, strain paf1, active compounds read low 0.983 | locus YCL011C, strain gbp2, active compounds read low 0.963 | locus YCL016C, strain dcc1, active compounds read low 0.983 | locus YCL061C, strain MRC1, active compounds read low 0.978 | locus YCL069W, strain vba3, active compounds read low 0.948 | locus YCR088W, strain abp1, active compounds read low 0.963 | locus YDL005C, strain med2, active compounds read low 0.961 | locus YDL040C, strain nat1, active compounds read low 0.959 | locus YDR001C, strain nth1, active compounds read low 0.963 | locus YDR069C, strain doa4, active compounds read low 0.978 | locus YDR137W, strain rgp1, active compounds read low 0.941 | locus YDR159W, strain sac3, active compounds read low 0.943 | locus YDR297W, strain sur2, active compounds read low 0.975 | locus YDR334W, strain swr1, active compounds read low 0.938 | locus YDR335W, strain msn5, active compounds read low 0.965 | locus YDR392W, strain spt3, active compounds read low 0.844 | locus YEL003W, strain gim4, active compounds read low 0.976 | locus YEL037C, strain rad23, active compounds read low 0.955 | locus YEL061C, strain CIN8 (second series), active compounds read low 0.946 | locus YER015W, strain faa2, active compounds read low 0.976 | locus YER016W, strain bim1, active compounds read low 0.969 | locus YER111C, strain swi4, active compounds read low 0.963 | locus YFR010W, strain ubp6, active compounds read low 0.98 | locus YGL167C, strain pmr1, active compounds read low 0.96 | locus YGL173C, strain kem1, active compounds read low 0.955 | locus YGL227W, strain vid30, active compounds read low 0.965 | locus YGL240W, strain doc1, active compounds read low 0.954 | locus YGL253W, strain hxk2, active compounds read low 0.983 | locus YHR013C, strain ard1, active compounds read low 0.982 | locus YHR027C, strain rpn1, active compounds read low 0.976 | locus YHR030C, strain SLT2, active compounds read low 1.06 | locus YHR079C, strain IRE1, active compounds read low 1.05 | locus YHR142W, strain chs7, active compounds read low 0.995 | locus YJL092W, strain hpr5, active compounds read low 0.938 | locus YJL095W, strain BCK1 (second series), active compounds read low 0.97 | locus YJL095W, strain BCK1, active compounds read low 1.02 | locus YJL115W, strain asf1, active compounds read low 0.953 | locus YJL129C, strain trk1, active compounds read low 0.923 | locus YJL154C, strain vps35, active compounds read low 0.962 | locus YJL164C, strain tpk1, active compounds read low 0.987 | locus YJL166W, strain qcr8, active compounds read low 0.972 | locus YJL187C, strain SWE1, active compounds read low 0.968 | locus YJR066W, strain TOR1, active compounds read low 0.997 | locus YKL160W, strain elf1, active compounds read low 0.978 | locus YKR026C, strain gcn3, active compounds read low 0.972 | locus YKR091W, strain srl3, active compounds read low 0.953 | locus YLL001W, strain dnm1, active compounds read low 0.988 | locus YLL026W, active compounds read low 0.976 | locus YLL041C, strain sdh2, active compounds read low 0.971 | locus YLR027C, strain aat2, active compounds read low 0.993 | locus YLR113W, strain HOG1, active compounds read low 1.01 | locus YLR221C, strain rsa3, active compounds read low 1.01 | locus YLR258W, strain gsy2, active compounds read low 0.979 | locus YLR262C, strain YPT6 (second series), active compounds read low 0.954 | locus YLR320W, strain mms22, active compounds read low 0.983 | locus YLR342W, strain FKS1, active compounds read low 0.967 | locus YLR357W, strain rsc2, active compounds read low 0.92 | locus YLR370C, strain arc18, active compounds read low 0.938 | locus YLR384C, strain iki3, active compounds read low 0.958 | locus YML120C, strain ndi1, active compounds read low 0.974 | locus YMR058W, strain fet3, active compounds read low 0.968 | locus YMR125W, strain sto1, active compounds read low 0.931 | locus YMR129W, active compounds read low 0.955 | locus YMR205C, strain PFK2, active compounds read low 0.956 | locus YMR231W, strain pep5, active compounds read low 0.971 | locus YNL071W, strain lat1, active compounds read low 0.953 | locus YNL183C, strain NPR1, active compounds read low 0.947 | locus YNL209W, strain ssb2, active compounds read low 0.968 | locus YNL248C, strain rpa49, active compounds read low 0.932 | locus YNL322C, strain KRE1 (second series), active compounds read low 0.948 | locus YNR049C, strain mso1, active compounds read low 0.951 | locus YOR001W, strain rrp6, active compounds read low 0.969 | locus YOR070C, strain gyp1, active compounds read low 0.97 | locus YOR080W, strain dia2, active compounds read low 0.951 | locus YOR083W, strain WHI5, active compounds read low 0.994 | locus YOR106W, strain vam3, active compounds read low 0.989 | locus YOR231W, strain MKK1, active compounds read low 1.05 | locus YOR265W, strain rbl2, active compounds read low 0.968 | locus YOR270C, strain vph1, active compounds read low 0.949 | locus YOR290C, strain snf2, active compounds read low 0.96 | locus YPL051W, strain arl3, active compounds read low 0.99 | locus YPL078C, strain atp4, active compounds read low 0.979 | locus YPL106C, strain sse1, active compounds read low 0.945 | locus YPL240C, strain hsp82, active compounds read low 0.959 | locus YPL256C, strain CLN2, active compounds read low 1.04
active: locus YDR195W, strain ref2 0.809 | locus YER155C, strain BEM2 (second series), active compounds read low 0.793
